Sm TGR block – inhibitors of Schistosoma mansoni thioredoxin glutathione reductase; Q962Y6; purified TGR, DTNB reduction, TNB absorbance 405 nm; Potency, µM (top dose mostly 114 µM), for inactives: at the top dose activity change, negative = inhibition, most hits filed as inhibitors; actives 3% (n = 360,000); AID 485364; further: potency means the concentration at half of the fitted maximal effect; nearly all actives have a fitted effect of over 60% in size
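Kinetic colorimetric format: TGR-catalysed, NADPH-driven DTNB reduction monitored via TNB absorbance. Enzyme dispensed at 20 nM; compound exposure 15 min at room temperature before reaction start.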
Pf growth 48h – P. falciparum growth inhibition at 48 hours (one generation); P. falciparum luciferase growth in erythrocytes, 48 h; Potency, µM (top dose mostly 28.7 µM), for inactives: at the top dose activity change, negative = inhibition, actives largely listed as inhibitors; actives 5.9% (n = 310,000); AID 504832; further: potency means the concentration at half of the fitted maximal effect
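Parasite viability was followed by luminescence of a genomically integrated firefly luciferase. Cultures held 0.1% parasitemia at 2% hematocrit (final), incubated under 5% CO2 at 37 C.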
Pf growth 96h – P. falciparum growth inhibition at 96 hours; P. falciparum luciferase reporter growth, 96 h; Potency, µM (top dose mostly 28.7 µM), for the others: top-dose activity change, negative = inhibition, actives largely listed as inhibitors; actives 6.9% (n = 320,000); further: potency means the concentration at half of the fitted maximal effect
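Parasite growth measured via integrated firefly luciferase reporter in P. falciparum. Infected erythrocytes at 2% hematocrit, 0.05% parasitemia final were treated 96 hours at 37 C under 5% CO2, and luminescence was read.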
HCMV antiviral – blocks human cytomegalovirus replication; activity change, negative = inhibition, % at 57.5 µM; actives 4.5% (n = 410,000); HFF cells, HCMV-luciferase reporter, 72 h; hits give low values; AID 1259415; in the data active means activity change below about -60%; inconclusive means no clear call, values can overlap the other calls; inactive means above about -39%
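Inhibition of viral replication was scored as loss of reporter luminescence in HFFs infected with HCMV-luciferase (MOI 1 PFU/cell) for 72 h; compounds tested at 2 doses, normalized to buffer and Salinomycin controls.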
FBPA Giardia inh – blocks Giardia fructose-bisphosphate aldolase activity; A8B2U2; purified Giardia FBPA; Potency, µM (highest dose often 59.6 µM), for inactives: at the top dose activity, negative = inhibition, usual class: inhibitors; actives 0.71% (n = 290,000); AID 2451; further: potency means the concentration at half of the fitted maximal effect; nearly all actives have a fitted effect of over 55% in size
Target sequence (A8B2U2 whole entry, looked up): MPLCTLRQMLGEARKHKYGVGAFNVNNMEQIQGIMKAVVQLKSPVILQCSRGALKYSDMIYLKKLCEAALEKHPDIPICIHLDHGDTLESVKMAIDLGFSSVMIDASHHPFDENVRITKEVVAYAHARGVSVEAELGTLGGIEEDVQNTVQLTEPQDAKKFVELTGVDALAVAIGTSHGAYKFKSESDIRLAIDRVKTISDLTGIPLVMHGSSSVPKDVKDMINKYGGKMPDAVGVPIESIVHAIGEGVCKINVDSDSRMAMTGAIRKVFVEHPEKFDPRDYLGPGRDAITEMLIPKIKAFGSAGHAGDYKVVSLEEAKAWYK
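Giardia FBPA (40 nM reagent) was preincubated 10 min at RT with compound (up to 57.5 uM final), then substrate plus GAPDH/TPI/NAD/arsenate coupling system with diaphorase/resazurin was added; resorufin fluorescence (525/598 nm) was read after 20 min.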
* = called active by the depositor; ? = inconclusive; / = no result shown; ! = not active in a repeat; [ ] = another dose, or the depositor's remark. This is a sample that favours compounds with a hit; in the whole collection about 14% have one here. Unless noted, the call rests on the fitted dose curve; in most records, active means well fitted curve in the direction sought with a large enough effect; inconclusive means small, poorly fitted or top-dose-only effect, or another doubt; inactive means no such curve, though single readings can be large; an effect the other way counts as inactive or inconclusive. On the % scale 0 is the no-effect control and ±100 the full control effect.

SMILES | Sm TGR block | Pf growth 48h | Pf growth 96h | HCMV antiviral | FBPA Giardia inh
CCN(CC)C(=O)c1cn(-c2cccc(OC)c2)c(=O)c2ccccc12 | 16.5% | -6.6% | ? | -6.2 | 0.0%
Cc1oc(/C=N/NC(=O)CN(c2ccccc2Br)S(C)(=O)=O)cc1Br | 44.7µM* | -4.6% | 72.1% | -14.1 | /
CCOC(=O)C1CCN(C(=O)c2ccc3c(c2)sc2nc(-c4ccccc4)cn23)CC1 | 4.7% | / | / | / | /
COC(=O)Cc1ccc(NC(C)=O)cc1 | -2.4% | 20.2% | 42.0% | 5.4 | /
Cc1cc(/C=N/NC(=O)c2ccncc2)c(C)n1-c1ccccc1 | -9.9% | 26.2% | ? | -24.5 | -17.2%
Cc1ccc(Cn2c(=N)c(C(=O)NCc3ccco3)cc3c(=O)n4ccccc4nc32)cc1 | -22.7% | 4.15µM* | 0.0% | 4.6 | -16.4%
O=C(COC(=O)Cc1ccc(Cl)cc1)NCc1cccs1 | / | / | / | 25.4 | /
C=CCn1ccc(O)c(Cc2ccc(Cl)cc2)c1=O | 7.1% | -2.4% | 4.0% | -34.5 | -12.0%
CCc1ccc2occ(CC(=O)Nc3ccccc3C(F)(F)F)c2c1 | 0.4% | / | / | 6.5 | /
CN(Cc1cn(C)nc1-c1ccccc1F)CC1CCCCO1 (centres undefined) | 38.3% | 34.5% | ? | 7.0 | 4.5%
O=C(CN1C(=O)CCSc2ccc(S(=O)(=O)N3CCCC3)cc21)Nc1cccc(F)c1 | 0.0% | / | / | -7.9 | /
Cc1c(OC(C)C(=O)NCCCn2ccnc2)ccc2c3c(c(=O)oc12)CCC3 (centres undefined) | -8.9% | 11.7µM* | 11.7µM* | -22.1 | /
COc1ccc(OC)c(NC(=O)CSc2nnc(CNC(=O)COc3ccc(Cl)cc3)o2)c1 | 9.9% | ? | ? | 5.1 | -1.9%
Cc1ccc(-n2c(C)cc(C(=O)CSc3nncs3)c2C)cc1 | -14.3% | 140.5% | 7.9% | -70.5* | -4.2%
COC(=O)C1=C(c2ccc(OCc3ccccc3)cc2)C[C@@H]2CC[C@H]1N2C(=O)NCc1ccccc1 | 2.1% | 7.38µM* | ? | -16.6 | /
O=C1C=C(c2cccs2)CC(c2cccs2)C1n1cnc([N+](=O)[O-])c1 (centres undefined) | -1.0% | ? | / | 7.9 | 5.6%
CCOC(=O)C1=C(C)N=c2s/c(=C\c3ccc(O)c([N+](=O)[O-])c3)c(=O)n2C1c1ccccc1OC (centres undefined) | -9.6% | ? | -95.3% | ? | -9.4%
COc1ccc(-c2nc(C(=O)N3CCN(C)CC3)sc2-c2ccc(OC)cc2)cc1 | / | / | / | / | -15.1%
COc1ccc(OC)c(/C=C/c2ccc3cccc(O)c3n2)c1 | -18.3% | 4.15µM* | 38.8% | -65.4* | -1.1%
CCCCN(CCCC)c1ncnc2nc[nH]c12 | / | -20.3% | 61.5% | -90.9* | 0.8%
CCOc1ccc(NC(=O)c2cc(S(=O)(=O)N3CCCCC3)c[nH]2)cc1 | -25.4% | -27.6% | 21.3% | -65.1*! | 2.2%
CCOc1cc(C(=O)Nc2cc3c(cc2N2CCCC2)n(C)c(=O)c(=O)n3C)cc(OCC)c1OCC | 50.1µM* | / | / | 3.3 | /
CN1/C(=C\C(=O)CSc2nnc(NCc3ccccc3)s2)C(C)(C)c2ccccc21 | -6.6% | 7.38µM* | 6.57µM* | ? | -3.5%
Cc1sc2ncnc(N3CCC(C(=O)NNC(=O)COc4ccc(Cl)cc4)CC3)c2c1C | / | / | / | -6.9 | /
O=C(CN1CCN(Cc2ccccc2)CC1)N1CCCc2c1c(=O)oc1ccc(O)cc21 | -0.8% | 2.94µM* | -17.0% | -15.9 | 2.7%
SMILES | Sm TGR block | Pf growth 48h | Pf growth 96h | HCMV antiviral | FBPA Giardia inh
CC1(C)N(O)C(c2ccc(C(=O)O)cc2)=[N+]([O-])C1(C)C | / | / | / | / | 39.7µM*
CCN1C(C(=O)c2ccccc2)=C(OC(=O)COc2ccc(C)cc2)c2ccccc2S1(=O)=O | 10µM* | / | / | -31.9 | /
C/C(=N\NC(=O)c1ccccc1F)c1ccc2c(c1)Nc1ccccc1S2 | -10.7% | -12.0% | ? | -69.2* | 2.2%
CCCCn1c(SCC(=O)NC(C)CC)nc2ccc(N3CCOCC3)cc2c1=O (centres undefined) | ? | ? | ? | 16.8 | ?
CC(NC(=O)Cn1ncc(Cl)c(Cl)c1=O)C12CC3CC(CC(C3)C1)C2 (centres undefined) | 39.8µM* | -7.6% | -17.3% | / | 1.1%
COC(=O)NC(/C(C(=O)OC)=C(\C)NCc1ccccc1)c1ccco1 (centres undefined) | / | / | / | / | -0.2%[12.9 µM]
COC(=O)[C@]1(Cc2ccccc2)N[C@H](c2ccc(-c3cc(C(C)=O)cs3)cc2)[C@@H]2C(=O)N(C)C(=O)[C@@H]21 | -16.3% | 9.28µM* | ? | 17.8 | /
Oc1ccccc1CNc1ccc2c(c1)OCCO2 | ? | 144.1% | 70.4% | ? | -10.4%
COc1ccc(-n2cc(C(=O)N(C)c3cc(C)ccc3OC)c3ccccc3c2=O)cc1 | -7.2% | / | / | -84.9* | /
COC(=O)C1(Cc2ccccc2)NC(c2ccc(F)cc2)C2C(=O)N(C)C(=O)C21 (centres undefined) | 9.3% | -37.3% | 34.4% | 57.9 | -0.7%
COc1ccc(N2CCN(C(=O)c3ccc(CNS(=O)(=O)c4ccc(C)cc4)cc3)CC2)cc1 | 3.4% | ? | ? | ? | 3.3%
O=[N+]([O-])c1ccc(Cl)c(S(=O)(=O)Nc2cccc(-c3ccc(N4CCCC4)nn3)c2)c1 | -0.4% | 47.4% | 0.2% | -11.2 | /
COc1ccc2c(c1)O[C@@H](c1cccc(C(F)(F)F)c1)[C@H](OC(=O)Nc1cc(OC)c(OC)c(OC)c1)C2=O | / | / | / | / | -7.4%
CC1(C(=O)NS(=O)(=O)Cc2ccccc2C(F)(F)F)CCN1C(=O)Cc1ccccc1 (centres undefined) | / | / | / | -5.0 | /
O=C(NC1(C(F)(F)F)N=C(c2ccccc2)N(C2CCCCC2)C1=O)c1ccc(F)cc1 (centres undefined) | 3.7% | / | / | -29.9 | /
O=c1ccn([C@@H]2O[C@H](COS(=O)(=O)O)[C@@H](O)[C@H]2O)c(=O)[nH]1 | / | / | / | -61.8* | /
COc1ccc(NC(=O)CS(=O)(=O)Cc2nc(-c3ccc(C)cc3)oc2C)cc1 | -33.5% | 42.2% | -25.6% | -29.4 | -14.6%
Cc1c(CCC(=O)O)c(=O)oc2cc(OCc3ccccc3Br)ccc12 | -18.3% | 17.0% | 29.2% | 12.6 | 13.9%
COc1cc(C(=O)O[C@H]2C/C(C)=C/CC[C@@]3(C)O[C@@H]3[C@H](O)[C@@H]2C(C)C)cc(OC)c1OC | -6.2% | ? | ? | 1.0 | -10.2%
